In PubChem BioAssay AID1347165 (National Center for Advancing Translational Sciences (NCATS), 2019):
In all, about 220,000 compounds went through this assay and about 5,700 (2.6%) were called active. Not shown: some 18% with an inconclusive outcome. The sample as a whole holds a higher share of actives than the screen did. A number with no mark means an inactive call. The call rests on the fitted dose curve; in most records, active means well fitted inhibition curve with a large enough effect; inconclusive means small, poorly fitted or top-dose-only effect; inactive means no such curve, though single readings can be large or run the other way.

These compounds were tested against Lysine-specific demethylase 5B (Homo sapiens) (UniProt Q9UGL1) (assay: Primary screen for KDM5B Histone Demethylases FDH-coupled qHTS). Settings: FDH-coupled NADH fluorescence (FDH is formaldehyde dehydrogenase); series mostly up to 57.7 µM; activity change, negative = inhibition: at the top concentration.
In short: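 Coupled FDH/NAD⁺ fluorescence readout. KDM5BΔAP 200 nM final; compound titration, 10 min RT preincubation; substrate mix 12.5 µM H3K4me3, 25 µM 2-OG, 50 µM Fe(II), 100 µM ascorbate, 0.25 mM NAD⁺, 0.25 U/mL FDH; ΔRFU over 30 min.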
Further: nearly all actives have a fitted effect of over 70% in size.
Potency means the concentration at half of the fitted maximal effect.
Wherever activity change, negative = inhibition is given: 0% is about no effect.

Sequence of Lysine-specific demethylase 5B (Homo sapiens) (Q9UGL1 whole entry, looked up): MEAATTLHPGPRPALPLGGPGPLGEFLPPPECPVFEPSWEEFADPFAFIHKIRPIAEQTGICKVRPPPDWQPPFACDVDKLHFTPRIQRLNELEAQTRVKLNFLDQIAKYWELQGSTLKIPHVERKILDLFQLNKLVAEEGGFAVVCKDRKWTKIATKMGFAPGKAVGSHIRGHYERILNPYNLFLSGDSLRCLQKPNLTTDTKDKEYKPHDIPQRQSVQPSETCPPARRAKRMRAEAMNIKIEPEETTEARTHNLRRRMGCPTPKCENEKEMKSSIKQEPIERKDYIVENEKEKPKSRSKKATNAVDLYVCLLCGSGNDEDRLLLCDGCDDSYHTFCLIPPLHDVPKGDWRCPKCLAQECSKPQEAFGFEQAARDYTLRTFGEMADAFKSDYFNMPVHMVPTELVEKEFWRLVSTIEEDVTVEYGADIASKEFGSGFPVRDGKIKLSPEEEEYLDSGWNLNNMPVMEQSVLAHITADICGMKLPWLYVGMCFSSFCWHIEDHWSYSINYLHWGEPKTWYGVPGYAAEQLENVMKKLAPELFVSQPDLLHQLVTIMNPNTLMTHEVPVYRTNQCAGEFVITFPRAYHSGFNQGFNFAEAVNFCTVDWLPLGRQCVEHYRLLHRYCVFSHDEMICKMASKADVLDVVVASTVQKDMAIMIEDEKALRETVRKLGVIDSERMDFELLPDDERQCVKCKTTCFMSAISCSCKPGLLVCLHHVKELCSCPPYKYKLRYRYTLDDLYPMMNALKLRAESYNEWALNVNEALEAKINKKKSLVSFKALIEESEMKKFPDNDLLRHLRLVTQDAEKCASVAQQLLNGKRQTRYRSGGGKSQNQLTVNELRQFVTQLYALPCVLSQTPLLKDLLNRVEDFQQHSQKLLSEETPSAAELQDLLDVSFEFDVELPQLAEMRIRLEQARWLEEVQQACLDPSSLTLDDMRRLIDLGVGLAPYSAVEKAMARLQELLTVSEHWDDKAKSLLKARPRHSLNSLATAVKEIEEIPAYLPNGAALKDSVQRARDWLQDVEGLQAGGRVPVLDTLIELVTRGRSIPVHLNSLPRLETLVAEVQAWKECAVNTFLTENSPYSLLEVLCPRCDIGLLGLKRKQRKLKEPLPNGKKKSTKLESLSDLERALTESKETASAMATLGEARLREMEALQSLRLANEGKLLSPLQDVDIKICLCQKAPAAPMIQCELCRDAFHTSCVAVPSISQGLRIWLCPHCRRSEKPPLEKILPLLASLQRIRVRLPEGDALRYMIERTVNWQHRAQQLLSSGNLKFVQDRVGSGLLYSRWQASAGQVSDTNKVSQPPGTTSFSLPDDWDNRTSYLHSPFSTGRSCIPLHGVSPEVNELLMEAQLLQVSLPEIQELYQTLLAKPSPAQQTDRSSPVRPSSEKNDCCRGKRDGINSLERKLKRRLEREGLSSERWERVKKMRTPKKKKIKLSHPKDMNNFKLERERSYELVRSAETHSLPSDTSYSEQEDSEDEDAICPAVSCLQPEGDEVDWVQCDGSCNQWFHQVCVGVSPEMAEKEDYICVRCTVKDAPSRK

Row | SMILES | activity change, negative = inhibition | Potency
1 | CCCOc1ccccc1C(=O)N1CCC2(CC1)[C@H](O)C[C@@H]2OCCN | -7.52% | –
2 | CC(C)NC(=O)N1Cc2[nH]cnc2C[C@H]1c1nc(-c2ccc(Cl)cc2)no1 | – | 31.6 µM (active)
3 | O=C(CSc1nnc2ccc(-c3ccncc3)nn12)N1CCCCC1 | 20.2% | –
4 | Cc1nc(-c2cn(C3CCCN(C(=O)c4sccc4C)C3)nn2)no1 (configuration not stated) | 5.05% | –
5 | O=C(NCc1ccc(Cl)cc1)c1cc(-c2ccc[nH]2)n[nH]1 | -9.79% | –
6 | CCOc1ccccc1NC(=O)c1cnc2ccccc2n1 | 4.75% | –
7 | CC(=O)N1CCN(C(=O)C[C@@H]2c3nc(NC(=O)c4cccs4)sc3C[C@@H]3[C@](C)(CO)[C@H](O)CC[C@]32C)CC1 | -22.1% | –
8 | COCCNc1nc2c(c(=O)n(C)c(=O)n2C)n1CCc1ccccc1 | 2.93% | –
9 | O=C(c1ccccc1F)N1CCN(C(=O)c2c[nH]c3ccccc23)CC1 | 10.4% | –
10 | CCC1(C)Cc2nc3sc4c(=O)n(CC(=O)NCc5ccco5)cnc4c3cc2CO1 (configuration not stated) | -10% | –
11 | C[S+](=O)([O-])c1ccc(-c2cnc3n[nH]c(-c4ccccc4)c3n2)cc1 | – | 35.5 µM (active)
12 | O=C(c1ccccc1)c1ccc(C(=O)N2CCN(c3ccccc3)CC2)cc1 | -3.85% | –
13 | CC(=O)Nc1scc(-c2cc(C)ccc2C)c1C#N | -19.7% | –
14 | COc1ccc(C23NCCN2C(=O)c2ccccc23)cc1 (configuration not stated) | 34.4% | –
15 | COc1ccc(CNc2nc(-c3ccc(Cl)cc3)nn2S(=O)(=O)c2ccc(C)cc2)cc1 | 3.11% | –
16 | Cc1cc2oc(=O)cc(CN3CCN(S(=O)(=O)c4ccc5c(c4)OCCO5)CC3)c2cc1C(C)C | 9.68% | –
17 | Cc1cc(C)c(C(=O)Nc2ccccc2)c(SCC(=O)NC2CCCCC2)n1 | 6.57% | –
18 | COc1ccc(-c2ncc3c(n2)OCCN(Cc2ccccc2)C3=O)cn1 | – | 28.2 µM (active)
19 | CCC1(C)CC(CC(=O)OC(C)CN(C)C)(c2ccccc2)CCO1 (configuration not stated) | 32.5% | –
20 | O=C(NC1CC1)C1CCCN(c2nc3ncccc3o2)C1 (configuration not stated) | – | 35.5 µM (active)
21 | CONC(=O)Cc1ccc(OC)cc1 | 15.6% | –
22 | O=c1cc(-c2cccnc2)oc2c(-c3ccccc3O)nccc12 | -14.1% [at 86.2 µM] | –
23 | O=C(CCNc1c(-c2ccccc2)nc2cnccn12)N1CCC(N2CCCCC2)CC1 | – | 28.2 µM (active)

Row | SMILES | activity change, negative = inhibition | Potency
24 | CN(CC(=O)Nc1ccc2c(c1)OC1(CCCCC1)O2)Cc1cccs1 | -7.79% | –
25 | CCC(Sc1nc2ncccc2[nH]1)C(=O)Nc1ccc(C)c(Cl)c1 (configuration not stated) | 0.346% | –
26 | COCCN1C(=O)c2cccn2CC1CNC(=O)c1ccccc1F (configuration not stated) | -17.1% | –
27 | CC(NC(=O)/C=C/c1ccsc1)C1CCCO1 (configuration not stated) | 22.6% | –
28 | Cc1[nH]c2ccccc2c1C(=O)COc1ccc(C(N)=O)cc1 | 13.8% | –
29 | O=[N+]([O-])c1cccc2nc(/C=C/c3ccc(C(F)(F)F)cc3)ccc12 | -0.0445% | –
30 | Cc1c(-c2ccc(F)cc2)[nH]c2ccc(CNC(=O)c3ccc(CO)o3)cc12 | – | 22.4 µM (active)
31 | CCOc1ccc(CC(=O)N[C@@H]2CN(c3ncccn3)C[C@H]2CN(C)C)cc1 | – | 25.1 µM (active)
32 | O=C(Nc1ccccc1)c1nc2c(o1)CCN(Cc1cccc(Cl)c1)CC2 | – | 28.2 µM (active)
33 | Cc1ccc(C)c2c(=O)cc(CN3CCN(CCn4cncn4)CC3)[nH]c12 | – | 25.1 µM (active)
34 | CCOc1ccccc1C(=O)N[C@@H]1CN(c2ncccn2)C[C@H]1CO | – | 22.4 µM (active)
35 | O=C(c1nc2c(o1)CCN(Cc1ccccc1F)CC2)N1CCOCC1 | -4.96% [at 86.2 µM] | –
36 | Cc1ccc(-c2ccc3nnc(CNC(=O)c4cccnc4)n3n2)cc1C | – | 31.6 µM (active)
37 | O=C(/C=C/c1ccc(-c2cc(Cl)ccc2Cl)o1)c1ccc(F)cc1 | -4.81% | –
38 | O=C(CSc1ncnc2c1cnn2-c1ccccc1)NC(=O)NC1CCCC1 | 14.8% | –
39 | O=C([C@@H]1C[C@H](c2ccc(F)cc2)N([S+](=O)([O-])C2CC2)C1)N1CCN(c2ccccn2)CC1 | – | 20 µM (active)
40 | COc1ccc(CC(=O)NC2CCN(c3cc(-c4ccccc4)[nH]n3)CC2)cc1 | 0.366% | –
41 | c1cnc2nc(C3CCCCN3)[nH]c2c1 (configuration not stated) | 31.4% [at 230 µM] | –
42 | COCc1nc(C2CCCN(C(=O)CCC3CCCC3)C2)no1 (configuration not stated) | -7.38% | –
43 | CCCOCCCNC(=O)c1c(C)noc1-c1ccccc1Cl | 6.54% | –
44 | COc1ccccc1CN1CC[C@@H](CO)N(C)c2ncccc2C1 | – | 31.6 µM (active)
45 | C/C=C/c1ccc(OCC(=O)N2CCN(S(=O)(=O)c3ccccc3)CC2)c(OC)c1 | -5.54% | –
46 | O=C(c1cnc(N2CCCCC2)c2ccccc12)N1CCN(c2ccccn2)CC1 | -0.794% | –

Row | SMILES | activity change, negative = inhibition | Potency
47 | CCC(=O)Nc1cc(C(=O)NCc2ccc(N3CCOCC3)cc2)c2ccc(C)nc2c1 | – | 14.1 µM (active)
48 | OCCCSc1nnc(-c2c[nH]c3ccccc23)n1C1CC1 | -11.7% | –
49 | COC(=O)COc1cccn2c(=O)c(-c3cc(C)n(-c4ccc(C)cc4C)n3)c(C)nc12 | – | 28.2 µM (active)
50 | Cc1ccc(C(=O)C(C)OC(=O)Cc2n[nH]c(=O)c3ccccc23)cc1C (configuration not stated) | 15.4% | –
51 | Cc1noc(C)c1-c1cc(-c2cncnc2)cn2cncc12 | -16.6% [at 115 µM] | –
52 | CC(OC(=O)CCCc1c[nH]c2ccccc12)C(=O)NC(N)=O (configuration not stated) | -1.4% | –
53 | O=C(CCn1cncn1)N1CCc2[nH]nc(-c3cccc4ccccc34)c2C1 | -15% | –
54 | COc1ccc(Nc2cnc3ccc(-c4ccc(OC)nc4)nn23)cc1 | -21.5% [at 86.2 µM] | –
55 | CN(CC(=O)N1CCCC1)c1nc(-c2cccs2)nc2ccccc12 | 4.38% | –
56 | COC(=O)c1cccc(NC(=O)N2CCC3(CCC(=O)N(Cc4ccccc4)CC3)CC2)c1 | -8.76% | –
57 | CCC(C(=O)Nc1ccc2c(c1)CN(Cc1cc(F)cc(F)c1)C(=O)CO2)c1ccccc1 (configuration not stated) | -6.69% | –
58 | COC(=O)[C@@H]1Cc2ncn(Cc3ccccc3)c2CN1C(=O)CC(C)(C)C | 12.1% [at 86.2 µM] | –
59 | CC(=O)c1ccc(NC(=O)COc2ccccc2-c2nc(-c3ccccc3)no2)cc1 | -17.9% | –
60 | N#Cc1cccc(Cn2c(=O)c3c(ncn3C3CCCC3)n(Cc3ccccc3)c2=O)c1 | 6.91% | –
61 | COc1cccc(C(=O)Nc2ccc3c(c2)CN(Cc2ccc(OC)cc2OC)C(=O)CO3)c1 | 0.861% | –
62 | COc1cccc(-c2cc(C3CCN(C(=O)Nc4ccccc4Cl)CC3)[nH]n2)c1 | -21.3% | –
63 | CCNC(=O)[C@@H]1CCCN1[C@@H](C(=O)NC)c1ccccc1OC | -6.62% [at 86.2 µM] | –
64 | O=[S+]1([O-])NCC2(CCCN(Cc3ccncc3)C2)Oc2ncccc21 (configuration not stated) | -20% [at 115 µM] | –
65 | O=C(c1ccnc(-c2nnc3ccc(N4CCOCC4)nn23)c1)N1CCCCC1 | -40.3% [at 86.2 µM] | –
66 | O=C1Cc2c(-c3ccc(F)cc3F)n[nH]c2CN1Cc1ccccc1F | 7.91% [at 86.2 µM] | –
67 | O=C(c1cc2ccccc2oc1=O)N1CCC(Cc2ccccc2)CC1 | 7.13% | –
